Results from article PMC9838217, “Structure of SALL4 zinc finger domain reveals link between AT-rich DNA binding and Okihiro syndrome”.
Where a chain is given by its changes, count along the chain named.

These sequences were tested against T1, SALL4 ZFC4 WT (HT-SELEX) (Mus musculus, UniProt Q8BX22 870-940) (assay: HT-SELEX; high values mean tight binding). Conditions: protein: recombinant; vector His6-GST; dsDNA, one strand shown.
T1 sequence: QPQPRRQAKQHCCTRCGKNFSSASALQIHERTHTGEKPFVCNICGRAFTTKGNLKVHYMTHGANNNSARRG
Method in brief: (§1)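 Up to 6 cycles of selection were run in triplicate. In each, purified recombinant mouse SALL4 zinc finger cluster 4 (residues 870–940, 1 µg) was incubated with library DNA (1.5 µg first cycle, 200 ng later) in 100 µl of 10 mM Tris–HCl pH 7.5, 50 mM NaCl, poly(dI-dC), DTT for 10 min at room temperature, then complexes were captured on Ni2+ beads, washed and PCR-amplified; final pools were MiSeq-sequenced and scanned for 6-mers. Binding signal is each canonical k-mer's read fraction as fold change versus the initial random library.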

Row | Sequence | binding signal [fold-change vs cycle 0]
1 | ACATTG | 1.17 ± 0.0218
2 | TAACCA | 1.42 ± 0.042
3 | ACATGG | 0.798 ± 0.0238
4 | CCCACA | 0.389 ± 0.0158
5 | AATTAG | 1.92 ± 0.0642
6 | ATTTAG | 1.79 ± 0.0993
7 | AATGCG | 0.428 ± 0.0345
8 | CTTTGC | 0.581 ± 0.0144
9 | GTGGTA | 0.757 ± 0.0708
10 | ACTTGA | 1.33 ± 0.0337
11 | AAAAGC | 0.816 ± 0.0288
12 | GATCCA | 0.791 ± 0.0326
13 | AAGGTC | 0.725 ± 0.0449
14 | CAATCC | 0.816 ± 0.0436
15 | CACAAG | 0.713 ± 0.0143
16 | AAGCGA | 0.546 ± 0.0399
17 | CCTAAA | 1.13 ± 0.0805
18 | ACTACT | 1.38 ± 0.0657
19 | GCATCA | 0.645 ± 0.017
20 | ACCGAA | 0.637 ± 0.01

Row | Sequence | binding signal [fold-change vs cycle 0]
21 | TGCCAA | 0.456 ± 0.0199
22 | TCGTCA | 0.675 ± 0.0174
23 | AACTGC | 0.6 ± 0.0299
24 | CCAACA | 0.656 ± 0.00995
25 | CATTAC | 1.43 ± 0.0799
26 | ACTGCA | 0.647 ± 0.0528
27 | ATATTC | 2.62 ± 0.255
28 | CAAAAA | 1.52 ± 0.0617
29 | TACTGA | 1.38 ± 0.119
30 | CCACGA | 0.33 ± 0.0384
31 | CAAGTA | 1.28 ± 0.0466
32 | ACGTCT | 0.744 ± 0.0352
33 | CTACGA | 0.656 ± 0.0504
34 | ACAATC | 1.25 ± 0.051
35 | AACGTC | 0.624 ± 0.0116
36 | CCCTTA | 0.943 ± 0.0612
37 | TGATCA | 1.35 ± 0.0953
38 | ACCACA | 0.701 ± 0.0312
39 | GATAGA | 1.32 ± 0.045
40 | TATTAA | 5.02 ± 0.457

The sequences below were run against T2, SALL4 ZFC4 R900W (HT-SELEX) (Mus musculus, UniProt Q8BX22 870-940, R900W) (assay: HT-SELEX; high values mean tight binding). Conditions: protein: recombinant; vector His6-GST; dsDNA, one strand shown.
T2 sequence: T1 sequence with R31W
Method in brief: as §1

Row | Sequence | binding signal [fold-change vs cycle 0]
41 | ACATTG | 1.29 ± 0.0215
42 | TAACCA | 1.47 ± 0.047
43 | ACATGG | 0.918 ± 0.032
44 | CCCACA | 0.42 ± 0.0162
45 | AATTAG | 1.97 ± 0.0604
46 | ATTTAG | 1.83 ± 0.0928
47 | AATGCG | 0.473 ± 0.0206
48 | CTTTGC | 0.663 ± 0.0189
49 | GTGGTA | 0.849 ± 0.0366
50 | ACTTGA | 1.5 ± 0.0479
51 | AAAAGC | 0.899 ± 0.0164
52 | GATCCA | 0.883 ± 0.0218
53 | AAGGTC | 0.885 ± 0.0273
54 | CAATCC | 0.939 ± 0.0312
55 | CACAAG | 0.853 ± 0.0253
56 | AAGCGA | 0.616 ± 0.0449
57 | CCTAAA | 1.27 ± 0.0327
58 | ACTACT | 1.52 ± 0.107
59 | GCATCA | 0.724 ± 0.00868
60 | ACCGAA | 0.698 ± 0.028

Row | Sequence | binding signal [fold-change vs cycle 0]
61 | TGCCAA | 0.502 ± 0.00872
62 | TCGTCA | 0.765 ± 0.0313
63 | AACTGC | 0.647 ± 0.0277
64 | CCAACA | 0.739 ± 0.0191
65 | CATTAC | 1.52 ± 0.113
66 | ACTGCA | 0.7299 ± 0.00625
67 | ATATTC | 1.95 ± 0.1
68 | CAAAAA | 1.38 ± 0.0576
69 | TACTGA | 1.53 ± 0.139
70 | CCACGA | 0.407 ± 0.011
71 | CAAGTA | 1.42 ± 0.0751
72 | ACGTCT | 0.85 ± 0.0392
73 | CTACGA | 0.762 ± 0.0209
74 | ACAATC | 1.38 ± 0.0687
75 | AACGTC | 0.722 ± 0.0138
76 | CCCTTA | 1.06 ± 0.0532
77 | TGATCA | 1.5 ± 0.0834
78 | ACCACA | 0.793 ± 0.0317
79 | GATAGA | 1.46 ± 0.0749
80 | TATTAA | 2.69 ± 0.232

Each sequence was assayed against T3, SALL4 ZFC4 G921D (HT-SELEX) (Mus musculus, UniProt Q8BX22 870-940, G921D) (assay: HT-SELEX; high values mean tight binding). Conditions: protein: recombinant; vector His6-GST; dsDNA, one strand shown.
T3 sequence: T1 sequence with G52D
Method in brief: as §1

Row | Sequence | binding signal [fold-change vs cycle 0]
81 | ACATTG | 1.28 ± 0.0251
82 | TAACCA | 1.37 ± 0.0838
83 | ACATGG | 0.959 ± 0.0218
84 | CCCACA | 0.523 ± 0.0663
85 | AATTAG | 1.75 ± 0.104
86 | ATTTAG | 1.64 ± 0.15
87 | AATGCG | 0.61 ± 0.0401
88 | CTTTGC | 0.743 ± 0.024
89 | GTGGTA | 0.874 ± 0.0298
90 | ACTTGA | 1.41 ± 0.0888
91 | AAAAGC | 0.953 ± 0.0234
92 | GATCCA | 0.996 ± 0.0315
93 | AAGGTC | 0.943 ± 0.0196
94 | CAATCC | 0.973 ± 0.0236
95 | CACAAG | 0.901 ± 0.0111
96 | AAGCGA | 0.734 ± 0.0783
97 | CCTAAA | 1.18 ± 0.0527
98 | ACTACT | 1.43 ± 0.121
99 | GCATCA | 0.83 ± 0.0436
100 | ACCGAA | 0.776 ± 0.0511

Row | Sequence | binding signal [fold-change vs cycle 0]
101 | TGCCAA | 0.652 ± 0.0602
102 | TCGTCA | 0.852 ± 0.012
103 | AACTGC | 0.741 ± 0.0348
104 | CCAACA | 0.817 ± 0.0303
105 | CATTAC | 1.41 ± 0.113
106 | ACTGCA | 0.797 ± 0.0181
107 | ATATTC | 1.78 ± 0.19
108 | CAAAAA | 1.35 ± 0.0641
109 | TACTGA | 1.42 ± 0.164
110 | CCACGA | 0.515 ± 0.0508
111 | CAAGTA | 1.34 ± 0.0943
112 | ACGTCT | 0.941 ± 0.0281
113 | CTACGA | 0.827 ± 0.0362
114 | ACAATC | 1.36 ± 0.0869
115 | AACGTC | 0.813 ± 0.0314
116 | CCCTTA | 1.02 ± 0.0595
117 | TGATCA | 1.47 ± 0.128
118 | ACCACA | 0.841 ± 0.0188
119 | GATAGA | 1.38 ± 0.128
120 | TATTAA | 2.25 ± 0.285
